From paper PMC8384837, “Expanding the binding specificity for RNA recognition by a PUF domain”
Residue numbers refer to the chain shown, from its start.

Assays:
Test in all cases: yeast three-hybrid, YBZ-1, SC-Leu-His + 0.5 mM 3-AT, 4 days
Conditions in all cases: tags: N-Gal4 AD-HA kept; label: inside an RPR1-promoter hybrid RNA with tandem MS2 sites; ssRNA
[1] = molecular target: PUM1 PUF domain R3-EWC (Homo sapiens, UniProt Q14671 828-1176, C935E;R936W;Q939C)
Method in brief: (§1)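 The interaction score is the log change in variant frequency from input to selection. Scores were computed in log2 with a pseudocount of 1 for absent variants, using Illumina sequencing of PCR-amplified repeat regions. The input came from four days on SC-Leu and the selection from four days on SC-Leu-His + 0.5 mM 3-AT. The cells were strain YBZ-1 (LexA–MS2 coat fusion, HIS3 reporter) co-expressing Pumilio-1 PUF domain libraries and matching RNA elements from a centromeric plasmid.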

[2] = molecular target: PUM1 PUF domain R7-LNR (Homo sapiens, UniProt Q14671 828-1176, S1079L;E1083R)
Method in brief: as §1

[3] = molecular target: T1, PUM1 PUF domain R6-GFG (Homo sapiens, UniProt Q14671 828-1176, N1043G;Y1044F;Q1047G)
T1 sequence: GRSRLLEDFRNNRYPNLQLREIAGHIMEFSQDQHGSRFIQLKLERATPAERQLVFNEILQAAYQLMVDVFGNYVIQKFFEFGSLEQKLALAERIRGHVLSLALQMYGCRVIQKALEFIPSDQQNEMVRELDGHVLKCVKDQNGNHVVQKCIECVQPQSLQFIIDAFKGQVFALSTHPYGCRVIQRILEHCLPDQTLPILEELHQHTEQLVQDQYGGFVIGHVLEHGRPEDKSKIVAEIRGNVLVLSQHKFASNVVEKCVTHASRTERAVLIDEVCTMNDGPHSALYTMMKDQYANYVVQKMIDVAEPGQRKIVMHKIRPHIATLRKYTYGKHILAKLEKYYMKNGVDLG
Method in brief: as §1

[4] = molecular target: PUM1 PUF domain R1-KHR (Homo sapiens, UniProt Q14671 828-1176, S863K;R864H;Q867R)
Method in brief: as §1

[5] = molecular target: PUM1 PUF domain R1-VYR (Homo sapiens, UniProt Q14671 828-1176, S863V;R864Y;Q867R)
Method in brief: as §1

[6] = molecular target: PUM1 PUF domain R8-KHG (Homo sapiens, UniProt Q14671 828-1176, N1122K;Y1123H;Q1126G)
Method in brief: as §1

[7] = molecular target: PUM1 PUF domain R2-NRD (Homo sapiens, UniProt Q14671 828-1176, Y900R;Q903D)
Method in brief: as §1

[8] = molecular target: T2, PUM1 PUF domain R6-SRE (Homo sapiens, UniProt Q14671 828-1176, N1043S;Y1044R;Q1047E)
T2 sequence: T1 sequence with G216S, F217R, G220E
Method in brief: as §1

In the case of “GGCUAGAACUAGUGGAUCCCCCGGCGCCCGGCGGCUCGAGCCCGGGUAAGUGUAACUAGUCUGCAUGCCGCCGGGCGCCAUGCCUGCAGGUCGACUCUAGAAAACAUG”, the binding signal [1] is reported as 4.45 log2 enrichment (interaction score).
In the case of “GGCUAGAACUAGUGGAUCCCCCGGCGCCCGGCGGCUCGAGCCCGGGUAAGUCUAAAUAGUCUGCAUGCCGCCGGGCGCCAUGCCUGCAGGUCGACUCUAGAAAACAUG”, the binding signal [2] is reported as 3.62 log2 enrichment (interaction score).
In the case of “GGCUAGAACUAGUGGAUCCCCCGGCGCCCGGCGGCUCGAGCCCGGGUAAGUGUAAAUAGUCUGCAUGCCGCCGGGCGCCAUGCCUGCAGGUCGACUCUAGAAAACAUG”, the binding signal [3] is reported as 3.55 log2 enrichment (interaction score).
For “GGCUAGAACUAGUGGAUCCCCCGGCGCCCGGCGGCUCGAGCCCGGGUAAGUGUAAAUUGUCUGCAUGCCGCCGGGCGCCAUGCCUGCAGGUCGACUCUAGAAAACAUG”, the binding signal [4] was 2.59 log2 enrichment (interaction score).
In the case of “GGCUAGAACUAGUGGAUCCCCCGGCGCCCGGCGGCUCGAGCCCGGGUAAGUGUAAAUCGUCUGCAUGCCGCCGGGCGCCAUGCCUGCAGGUCGACUCUAGAAAACAUG”, the binding signal [4] is reported as 5.17 log2 enrichment (interaction score) and the binding signal [5] is reported as 2.62 log2 enrichment (interaction score).
With “GGCUAGAACUAGUGGAUCCCCCGGCGCCCGGCGGCUCGAGCCCGGGUAAGCGUAAAUAGUCUGCAUGCCGCCGGGCGCCAUGCCUGCAGGUCGACUCUAGAAAACAUG” the binding signal [6] was 5.27 log2 enrichment (interaction score).
“GGCUAGAACUAGUGGAUCCCCCGGCGCCCGGCGGCUCGAGCCCGGGUAAGGGUAAAUAGUCUGCAUGCCGCCGGGCGCCAUGCCUGCAGGUCGACUCUAGAAAACAUG” was tested, and the binding signal [6] was 3.34 log2 enrichment (interaction score).
In the case of “GGCUAGAACUAGUGGAUCCCCCGGCGCCCGGCGGCUCGAGCCCGGGUAAGUGUAAAAAGUCUGCAUGCCGCCGGGCGCCAUGCCUGCAGGUCGACUCUAGAAAACAUG”, the binding signal [7] is reported as 3.12 log2 enrichment (interaction score).
For “GGCUAGAACUAGUGGAUCCCCCGGCGCCCGGCGGCUCGAGCCCGGGUAAGUGGAAAUAGUCUGCAUGCCGCCGGGCGCCAUGCCUGCAGGUCGACUCUAGAAAACAUG”, the binding signal [8] was 5.64 log2 enrichment (interaction score).
